The source of these data is the supplement of paper PMC4723716.

± gives the uncertainty stated by the source. The full ranking holds about 9,900 compounds; the median of “viability index relative to DMSO control” is about 1, and the lowest 2% start at about 0.85. This is one part of a sample in which the lowest values are shown more often than they occur.

For this experiment, the system named is Plasmodium falciparum NF54 stage V gametocytes. In words: viability index relative to DMSO control (fraction); higher = less gametocyte killing. To be noted: 2.5 µM, incubation time: 72 h. In a few lines: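 Compound at 2.5 µM was incubated for 72 hr at 37°C under low oxygen with P. falciparum NF54 stage V gametocytes (0.75% gametocytemia, 1.25% hematocrit, 10 µl, serum-free screening medium) in 1,536-well plates. Staining used 3 µl of 2.5 µM MitoTracker Red CMXRos plus 0.13% saponin for one to two hours, and red particles of 20–70 µm2 were counted in one imaged field per well. Each viability index is that count relative to the plate mean of solvent-only wells.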

[1] abbreviates: library set: Broad Institute DOS.
[2] abbreviates: library set: Broad Institute Blood Stage.

Under setting [1], `COc1ccc2c3c([C@@H](CO)N(C[C@]33CN(C3)C(=O)c3ccccc3F)C(=O)Nc3ccccc3F)n(C)c2c1` returned a viability index of 0.97 ± 0.053.
The same measure, in the same setting: as for `CCCC(=O)N1C[C@@]2(C1)CN([C@@H](CO)c1c2c2ccc(OC)cc2n1C)C(=O)Nc1cccc(F)c1`, the figure is 0.997 ± 0.13; as for `C/C=C/c1ccc([C@H]2[C@H]3CN(S(=O)(=O)c4ccccc4)CC(=O)N3[C@H]2CO)cc1`, 1.03 ± 0.034; as for `COCC(=O)Nc1ccc2c(c1)[C@@H]1C[C@@H](CC(=O)NCc3ccc4c(c3)OCO4)O[C@@H](CO)[C@@H]1O2`, 1.01 ± 0.047.
On the same count and under the same terms, under `Cc1noc(C)c1C(=O)N(C)C[C@H]1OCc2ccccc2-c2ccccc2C(=O)N([C@@H](C)CO)C[C@@H]1C` stands 1.01 ± 0.065; under `COc1ccc2c3c([nH]c2c1)[C@@H](CO)N(C[C@]31CCN(C)CC1)S(=O)(=O)c1ccccc1`, 1.04 ± 0.032; under `C/C=C/c1ccc2n(c1=O)C[C@H]1[C@H](CO)[C@@H](C(=O)Nc3nccs3)N(Cc3cc(F)ccc3F)[C@@H]21.C/C=C\c1ccc2n(c1=O)C[C@H]1[C@H](CO)[C@@H](C(=O)Nc3nccs3)N(Cc3cc(F)ccc3F)[C@@H]21`, 1.07 ± 0.056.
In turn, `C[C@@H]1CN([C@@H](C)CO)C(=O)c2cccc(NC(=O)C3CC3)c2O[C@@H]1CN(C)C(=O)Nc1ccc(C(F)(F)F)cc1` yielded a viability index under setting [2] of 0.594 ± 0.06.
`CNC(=O)C[C@@H]1CC[C@@H]2[C@@H](COc3ccc(NC(=O)c4ccccc4F)cc3C(=O)N2C)O1` displayed a viability index under setting [1] of 1.13 ± 0.083.
Still for that read-out and setting: under `COCC(=O)Nc1ccc2c(c1)C(=O)N(C)[C@H]1CC[C@@H](CC(=O)NC3Cc4ccccc4C3)O[C@@H]1CO2` stands 1.16 ± 0.13; under `O=C(N[C@@H]1C=C[C@@H](CC(=O)N2CCN(c3ccccc3)CC2)O[C@@H]1CO)c1ccccc1`, 1.11 ± 0.12; under `Cc1ccc(S(=O)(=O)N(C)C[C@@H]2Oc3cc(C#CC4CCCC4)ccc3S(=O)(=O)N([C@@H](C)CO)C[C@H]2C)cc1`, 0.648 ± 0.17.
Still for that read-out and setting: under `Cc1cccc(S(=O)(=O)N2CC[C@@H]3[C@H](CO)Nc4ccc(-c5ccccc5F)cc4[C@@H]32)c1` stands 1.06 ± 0.03.
On the same count and under the same terms, under `C[C@H](CO)N1C[C@H](C)[C@H](CN(C)Cc2cccc(C(F)(F)F)c2)OCc2ccccc2-c2c(n(C)c3ccccc23)C1=O` stands 0.972 ± 0.029; under `C[C@H](CO)N1C[C@H](C)[C@H](CN(C)C(=O)Nc2ccc(C(F)(F)F)cc2)Oc2ccc(NS(=O)(=O)c3ccc(Cl)cc3)cc2CC1=O`, 1.009 ± 0.0083; under `Cc1ccc(S(=O)(=O)Nc2ccc3c(c2)C(=O)N([C@@H](C)CO)C[C@@H](C)[C@@H](CN(C)Cc2ccc(C(F)(F)F)cc2)O3)cc1`, 1.04 ± 0.07.
`CC(C)CC#Cc1ccc([C@H]2[C@@H](CO)N3CCCCN(C(=O)Nc4ccccc4)C[C@H]23)cc1` registered a viability index under setting [1] of 0.782 ± 0.084.
On the same count and under the same terms, under `O=C(Cc1cccnc1)N1CC(=O)N2[C@H](C1)[C@@H](c1ccc(C#CC3CCCCC3)cc1)[C@@H]2CO` stands 0.985 ± 0.11.
The molecule `O=C(c1ccccc1F)N1CC(=O)N2[C@H](C1)[C@@H](c1ccc(-c3cccnc3)cc1)[C@@H]2CO` showed a viability index under setting [2] of 0.866 ± 0.049.
As for `COc1ccc(-c2ccccc2[C@@H]2[C@@H](CO)N(C(=O)NC(C)C)[C@H]2C#N)cc1`, under setting [1], the viability index turned out to be 1.1 ± 0.063.
Same read-out and setting: under `C[C@H]1CN([C@@H](C)CO)S(=O)(=O)c2ccc(-c3ccncc3)cc2O[C@H]1CN(C)S(C)(=O)=O` stands 1.023 ± 0.0035; under `N#Cc1cccc(-c2ccc3c(c2)[C@@H]2[C@@H](CCN2S(=O)(=O)c2ccc(F)cc2)[C@H](CO)N3)c1`, 0.844 ± 0.062.
The same measure, in the same setting: under `COc1ccc2c3c([nH]c2c1)[C@H](CO)N(Cc1ccncc1)C[C@]31CN(C1)C(=O)CN(C)C` stands 1.04 ± 0.071; under `O=C(c1cnccn1)N1C[C@@H]2N[C@H](C1)[C@@H]2c1ccc(/C=C/c2ccccc2)cc1`, 1.05 ± 0.026; under `COc1ccc(C#Cc2cccc(-c3nc(C(=O)N4CCN(Cc5ccccc5)CC4)cc4c3[C@@H](CCO)N(S(=O)C(C)(C)C)C4)c2)cc1OC` (stereo partly drawn), 0.826 ± 0.14.
Still for that read-out and setting: as for `CO[C@@H]1CC[C@H]2CCN(C)C(=O)[C@H](C)CN(C)C(=O)c3cc(C#N)ccc3OC[C@@H]1O2`, the figure is 0.973 ± 0.056.
As for `CN1CCN(C(=O)C[C@H]2CC[C@@H]3[C@H](COC[C@H](O)CN3C(=O)c3ccccc3F)O2)CC1`, the viability index under setting [1] came out at 0.986 ± 0.019.
The same measure, in the same setting: under `CC(C)NC(=O)N1Cc2cc(C(=O)NC3Cc4ccccc4C3)nc(-c3cccc(-c4cccnc4)c3)c2[C@@H]1CCO` stands 0.97 ± 0.052; under `Cc1noc(C)c1NC(=O)N[C@@H]1C=C[C@@H](CC(=O)Nc2ccc(-c3ccccc3)cc2)O[C@@H]1CO`, 0.979 ± 0.1.
Still for that read-out and setting: under `CN1c2ccc(-c3ccc(F)cc3)cc2[C@@H]2[C@@H](CCN2C(=O)Cc2cccnc2)[C@@H]1CO` stands 1.09 ± 0.061; under `CNC[C@@H]1OCCCC[C@@H](C)Oc2ccc(NC(=O)Nc3ccc(OC)cc3)cc2C(=O)N([C@H](C)CO)C[C@H]1C`, 1.05 ± 0.011.
On the same count and under the same terms, as for `O=C(CC1CC1)N1CC(=O)N2[C@H](C1)[C@H](c1ccc(C#Cc3cccc(F)c3)cc1)[C@@H]2CO`, the figure is 0.974 ± 0.063; as for `COc1ccc2c3c([nH]c2c1)[C@H](CO)N(C[C@]31CCN(Cc2cncnc2)CC1)C(=O)CN(C)C`, 0.991 ± 0.06; as for `O=C(N[C@H]1CC[C@@H](CCn2cc(-c3ccccc3F)nn2)O[C@H]1CO)c1ccc2c(c1)OCO2`, 1.1 ± 0.06.
Under setting [1], `COc1ccc(NC(=O)N(C)C[C@H]2Oc3c(NC(=O)CCCCCC(=O)Nc4ccccc4N)cccc3C(=O)N([C@@H](C)CO)C[C@H]2C)cc1` yielded a viability index of 0.645 ± 0.046.
Take `COc1ccccc1NC(=O)N1C[C@@H]2N[C@H](C1)[C@@H]2c1ccc(/C=C/c2ccccc2)cc1`: under setting [1], the viability index came to 0.571 ± 0.027.
Still for that read-out and setting: under `CCCNC(=O)N1CC(=O)N2[C@H](CO)[C@H](c3ccc(C#Cc4cccc(OC)c4)cc3)[C@@H]2C1` stands 1.02 ± 0.062; under `CCC(=O)N1[C@@H](CO)[C@@H]2c3ccccc3N(C(=O)Nc3ccc(Cl)cc3)C[C@@H]21`, 1.1 ± 0.044.
Same read-out and setting: as for `C[C@@H]1C/C=C/C[C@@H](c2cccc(Cl)c2)NC(=O)[C@@H](Cc2ccccc2)N(C)C(=O)c2ccccc2O1.C[C@@H]1C/C=C\C[C@@H](c2cccc(Cl)c2)NC(=O)[C@@H](Cc2ccccc2)N(C)C(=O)c2ccccc2O1`, the figure is 0.812 ± 0.044; as for `C[C@@H]1CCCCO[C@H](CN(C)Cc2ccc(Cl)c(Cl)c2)[C@@H](C)CN([C@H](C)CO)C(=O)c2cc(NC(=O)c3ccncc3)ccc2O1`, 1.05 ± 0.047; as for `CO[C@H]1CC[C@@H]2CCOc3c(C#N)cccc3C(=O)N(C)C[C@@H](OC)[C@@H](C)C(=O)N(C)C[C@@H]1O2`, 1 ± 0.023.
Same read-out and setting: under `COc1ccc(-c2ccc3c(c2)[C@@H]2[C@@H](CCN2C(=O)c2cccc(F)c2)[C@@H](CO)N3)cc1` stands 0.996 ± 0.08; under `N#C[C@H]1[C@@H](c2ccccc2-c2ccccc2F)[C@@H](CO)N1C(=O)c1cccc(F)c1`, 1.16 ± 0.25.
On to `COC(=O)C[C@H]1C[C@H]2c3cc(N)ccc3O[C@H]2[C@H](CO)O1`, for which the viability index under setting [1] came to 1.05 ± 0.0071.
The same measure, in the same setting: under `C[C@@H]1CCCCO[C@@H](CN(C)S(=O)(=O)c2ccc(F)cc2)[C@@H](C)CN([C@@H](C)CO)C(=O)c2cc(N(C)C)ccc2O1` stands 0; under `O=C(C1CCOCC1)N1CC(=O)N2[C@H](C1)[C@H](c1ccc(C#CCc3ccccc3)cc1)[C@@H]2CO`, 1.09 ± 0.14.
On the same count and under the same terms, under `COc1ccc(S(=O)(=O)Nc2ccc3c(c2)CC(=O)N([C@H](C)CO)C[C@@H](C)[C@@H](CN(C)C(=O)Nc2c(C)noc2C)O3)cc1` stands 1.101 ± 0.0069; under `COc1ccc2c3c([nH]c2c1)[C@@H](CO)N(Cc1ccccc1)C[C@]31CCN(Cc2cncnc2)CC1`, 0.849 ± 0.064; under `CCC(=O)Nc1ccc2c(c1)C(=O)N(C)C[C@@H](OC)[C@@H](C)CN(Cc1nccs1)[C@H](C)CO2`, 1.16 ± 0.082.
Still for that read-out and setting: as for `CCC(=O)N1C[C@]2(CCN(CC2)C(=O)Nc2ccccc2F)c2c([nH]c3cc(OC)ccc23)[C@H]1CO`, the figure is 0.9987 ± 0.0051; as for `CCS(=O)(=O)Nc1ccc2c(c1)C(=O)N(C)[C@@H]1CC[C@H](CC(=O)NC3CCCCC3)O[C@@H]1CO2`, 0.905 ± 0.12; as for `C[C@@H]1CCCCO[C@H](CN(C)Cc2ccc(C(=O)O)cc2)[C@@H](C)CN([C@@H](C)CO)C(=O)c2cc(N(C)C)ccc2O1`, 1.07 ± 0.11.
Under setting [1], `O=C(C[C@H]1CC[C@@H](NC(=O)Nc2ccc(C(F)(F)F)cc2)[C@H](CO)O1)NCc1cccc(F)c1` returned a viability index of 0.953 ± 0.14.
On the same count and under the same terms, under `CC(C)NC(=O)Nc1ccc2c(c1)C(=O)N(C)[C@H]1CC[C@H](CC(=O)NCc3ccc(F)cc3)O[C@H]1CO2` stands 0.919 ± 0.034.
On to `COc1ccccc1CN1C[C@@H](C)[C@H](OC)CN(C)C(=O)c2ccc(NC(=O)Nc3ccccc3OC)cc2OC[C@H]1C`, for which the viability index under setting [2] stood at 0.855 ± 0.025.
Take `CCC(=O)N1C[C@]2(CCN(CC2)C(=O)Nc2ccccc2F)c2c([nH]c3cc(OC)ccc23)[C@@H]1CO`: the viability index under setting [1] was 0.642 ± 0.081.
Under setting [2], `C[C@@H]1CN([C@@H](C)CO)C(=O)c2cccc(NC(=O)Nc3ccccc3)c2O[C@@H]1CN(C)C(=O)Nc1ccc(F)cc1` yielded a viability index of 0.727 ± 0.041.
`COCC#Cc1ccc([C@@H]2[C@H](CO)N3CCCCN(Cc4cccnc4)C[C@@H]23)cc1`: under setting [1], the viability index is 1.03 ± 0.068.
Under setting [1], `COc1ccc(C(=O)Nc2ccc3c(c2)C(=O)N(C)[C@@H]2CC[C@@H](CC(=O)NCC4CC4)O[C@@H]2CO3)cc1` returned a viability index of 1.03 ± 0.11.
Still for that read-out and setting: under `CN1C(=O)c2cc(NC(=O)C3CCOCC3)ccc2OC[C@@H]2O[C@H](CC(=O)NCc3ccccc3F)CC[C@H]21` stands 1.04 ± 0.032.
Still for that read-out and setting: under `O=C(NC[C@@H]1[C@H](c2ccccc2)[C@H](CO)N1Cc1ccccn1)C1CCCC1` stands 0.684 ± 0.14; under `O=C(CCN1CCCCC1)N[C@H]1CC[C@@H](CCn2cc(-c3cccc(F)c3)nn2)O[C@H]1CO`, 1.07 ± 0.038; under `C[C@@H]1CN([C@H](C)CO)C(=O)c2cccc(NC(=O)NC3CCCCC3)c2O[C@@H]1CN(C)Cc1ccc(C(F)(F)F)cc1`, 0.977 ± 0.071.
The same measure, in the same setting: under `C[C@@H]1C/C=C/C[C@@H](c2cccc(Cl)c2)NC(=O)[C@H](Cc2ccccc2)N(C)C(=O)c2ccccc2O1.C[C@@H]1C/C=C\C[C@@H](c2cccc(Cl)c2)NC(=O)[C@H](Cc2ccccc2)N(C)C(=O)c2ccccc2O1` stands 0.94 ± 0.029; under `CCCNC(=O)N1CC(=O)N2[C@H](CO)[C@@H](c3ccc(C#Cc4cccc(OC)c4)cc3)[C@H]2C1`, 0.936 ± 0.075.
Consider `COc1ccccc1-c1ccc2c(c1)[C@@H]1[C@@H](CCN1S(=O)(=O)c1ccc(C)cc1)[C@H](CO)N2`, for which the viability index under setting [1] worked out at 0.836 ± 0.028.
Still for that read-out and setting: under `COc1ccc2c3c([C@H](CO)N(Cc4nccs4)C[C@]33CCN(CC4CCCC4)CC3)n(C)c2c1` stands 0.841 ± 0.028.
Still for that read-out and setting: under `CN(C)C(=O)c1cccc(-c2ccc([C@H]3[C@@H]4CN(Cc5ccccc5F)C[C@H]3N4)cc2)c1` stands 1.05 ± 0.084.
